About 83,000 compounds went through this panel and 20% of them were active in at least one assay; those are over-represented in the sample as a whole.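 A percent growth of 40 corresponds to 60% growth inhibition; 0 means no net growth; -100 means all cells died. Active threshold: below 10.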 Active and inactive are the calls of the source.

The values that follow come from PubChem BioAssay (NCI).

The assay relates to U251 CNS. Kind of assay: NCI-60 one-dose screen, 48 h (100 = growth as untreated, 0 = no growth, -100 = all killed). To be noted: 10 µM unless noted. On the procedure:
Growth inhibition of the U251 human tumor cell line is measured as a screen for anti-cancer activity. Cells are grown in 96 well plates and exposed to the test compound for 48 hours. Compounds are tested at a single concentration, which is 10^-5 M for most compounds. The reported endpoint is percent growth (GI% or GIPRCNT), where numbers from 0 - 100% represent growth inhibition, and numbers from -100% - 0 represent cell death. For example, a value of 40 represents 60% growth inhibition. A value of 0 means no net growth occurred over the course of the experiment. A value of -40 indicates 40% of cells at the beginning of the experiment died by the end of the experiment. A value of -100 means all cells are dead at the end of the experiment.
NCI-60 Human Tumor Cell Lines Screen was performed using the standard one-dose NCI protocol, which is described in more detail at https://dtp.cancer.gov/discovery_development/nci-60/default.htm.
Compounds with GIPRCNT values below 10 were considered active. Activity score was based on GIPRCNT using the following formula: […]
Score is 0 for GIPRCNT values of 100 or above, 50 for GIPRCNT values of 0, and 100 for GIPRCNT values of -100.
Take `COc1ccc(Cn2cc(C(=O)N=Nc3c(O)[nH]c4c(C)cccc34)nn2)cc1`: the growth is 108% (inactive).
The same measure for `CCO/C=N/C1=C(C#N)C(c2ccc(F)cc2)c2sc3c(F)cccc3c2O1` (stereo not given): 26.6% (inactive).
The same measure for `CCCCNC(=O)Oc1ccc(/C(=C(/C)Cc2ccc(OC)cc2)c2ccc(OCCN3CCCCC3)cc2)cc1`: 54.7% (inactive); for `CC1(C)CC[C@]23CC[C@]4(C)[C@H](CC[C@@H]5[C@@]6(C)C/C(=C/c7ccncc7)C(=O)C(C)(C)[C@@H]6CC[C@]54C)[C@H]2[C@H]1OC3`: 70% (inactive).
The same measure for `CC(C)CCN(CCC(C)C)CC(O)c1cc2c(c3ccccc13)CCCC2` (stereo not given): 72.9% (inactive); for `COc1ccc(-c2nc3c(N)c(CO)cnc3s2)cc1`: 88.6% (inactive); for `Cc1nnc(-c2ccc3c(c2)nc(/C=C/c2ccccc2)n3C2CCCCC2)o1`: 79.8% (inactive).
For the compound `O=C1/C(=C\c2cccc3nccnc23)SC(=S)N1CCc1ccc(O)cc1`, the growth was 107% (inactive).
For `COc1ccc(-c2cc(-c3ccccc3)nc(N3CCN(CCNc4ccnc5cc(Cl)ccc45)CC3)n2)cc1`, the growth was 0.46% (active).
For `C#Cc1cccc(Nc2nc(C)nc3cc(NC(=O)CCl)ccc23)c1`, the growth is -93.9% (active).
Take `N#Cc1c(-c2ccccc2)nc(SCC(O)CN2CCOCC2)nc1N1CCOCC1` (stereo not given): the growth was 81.4% (inactive).
The same measure for `CO[C@H](C(=O)[C@@H](O)[C@@H](C)O)[C@@H]1Cc2cc3cc(O[C@H]4C[C@@H](O[C@H]5C[C@@H](O)[C@H](O)C(C)O5)[C@H](O)C(C)(O)O4)cc(O)c3c(O)c2C(=O)[C@H]1O[C@H]1C[C@@H](O[C@H]2C[C@@H](O[C@H]3C[C@@H](OC)[C@H](O)C(C)O3)[C@@H](O)C(C)O2)[C@H](O)C(C)O1` (stereo not given in full): 6.61% (active); for `O=C1/C(=C/c2ccccc2F)CN(C(=O)C(Cl)Cl)C/C1=C\c1ccccc1F`: -85.1% (active); for `Nc1ccc(-c2csc(-n3[nH]c(=O)ccc3=O)n2)cc1`: 100% (inactive).
The same measure for `Cn1c2c(c3ccc(Cl)c(Cl)c31)C(C#N)C(C)(C)NC2=O` (stereo not given): 91.1% (inactive); for `CC(C)=CCNc1ncnc2c1ncn2C1OC(CO)C(O)C1O` (stereo not given): 35.2% [1 mM] (inactive); for `O=C(Cn1nnc2ccccc21)N/N=C/c1c[nH]c2ccccc12`: 39.5% (inactive).
In the case of `O=C(/C=C/c1cccc(Cl)c1Cl)Nc1ncc(Cc2ccccc2Cl)s1`, the growth was 50.9% (inactive).
The same measure for `CC(C)(C)n1cc(-c2ccnc(NCCNS(=O)(=O)c3ccc(O)cc3)c2)c(-c2cccc(O)c2)n1`: 82.4% (inactive); for `CN(C)CCCC1(c2ccc(F)cc2)OCc2cc(-c3cc4ccccc4s3)ccc21` (stereo not given): -83% (active).
The same measure for `O=c1c2ccccc2c(=O)c2c1sc1c(=O)c3ccc(O)cc3c(=O)c12`: -65.8% (active); for `C=C1C(=O)O[C@H]2[C@H]1CC/C(CNC(=O)c1c[nH]c3ccc(F)cc13)=C\CC[C@@]1(C)O[C@@H]21`: 31.7% (inactive).
The same measure for `Cc1ccc(-c2csc(NC(=O)c3ccccc3CN3C(=O)c4ccccc4C3=O)n2)cc1`: 95.5% (inactive).
In the case of `COc1ccc(C2=NN(C(C)=O)C(c3cn(-c4ccccc4)nc3-c3ccc(Cl)cc3)C2)cc1` (stereo not given), the growth is -7.11% (active).
Turning to `CN(C)CCN1C(=O)c2cccc3c(/C=C/CN4C(=O)c5cccc6cccc(c56)C4=O)ccc(c23)C1=O`, the growth is 90.8% (inactive).
The same measure for `Fc1cccc(-c2ccc3c(c2)C2(CCNCC2)CN3)c1`: 107% (inactive); for `CC(C)(C)c1cc(Cl)c(O)c(CNCCO)c1`: 112% (inactive).
On to `NC(N)=NS(=O)(=O)c1ccc(NC2=C(I)C(=O)c3ncccc3C2=O)cc1`, for which the growth is 110% (inactive).
The same measure for `CCN(CC)CCN1C(=O)c2c(c(C)c3c(oc4ccc(O)cc43)c2C)C1=O`: -23.8% (active); for `Cc1ccc2nc(/C(C#N)=C(/CCCO)NC(Cc3ccccc3)C(=O)OCc3ccccc3)[nH]c(=O)c2c1` (stereo not given): 104% (inactive); for `Cc1cn(-c2cc(NC(=O)c3cncc(C#Cc4c(N)ncc5ccc(F)cc45)c3)cc(C(F)(F)F)c2)cn1`: 80.4% (inactive).
The same measure for `COc1ccc(C(=O)Cn2c(C(=O)c3ccc(Cl)cc3)nc3ccccc32)cc1`: 65.3% (inactive).
The same measure for `CC(=O)c1sc2sc(C(C)=O)c(C)c2c1C`: 93.9% (inactive); for `COc1ccc(/C(C)=C(/c2ccc(OCCCN(C)C)cc2)c2ccc(OC(=O)c3ccccc3)cc2)cc1`: 68.2% (inactive).
For `C#CCOc1cccc(-c2ncnc3cc(NC(=O)C=C)ccc23)c1`, the growth is 51.4% (inactive).
The same measure for `COc1ccc(/C=C2\CN(C(=O)C(Cl)Cl)C/C(=C\c3ccc(OC)cc3)C2=O)cc1`: -68.2% (active); for `O=C(Nc1ncc(Cc2cc(C(F)(F)F)ccc2Cl)s1)c1cccs1`: 42.5% (inactive); for `COc1cccc(/C=C/C(=O)c2cccc(Nc3nc(Nc4ccccc4)nc(Nc4ccccc4)n3)c2)c1`: 53.8% (inactive).
The same measure for `CN1CCN(CC(=O)Nc2ccc3ncnc(Nc4ccc(Oc5cccc(C(F)(F)F)c5)c(Cl)c4)c3c2)CC1`: 0.145% (active); for `CCOC(=O)C(=CNc1cnc(Nc2ccc(N3CCOCC3)cc2)nc1Oc1ccc(OC)cc1)C(=O)OCC`: -19.4% (active).
